Tgondii IFNg: T. gondii growth inhibition with IFN-gamma, primary screen, cell-based; Toxoplasma gondii growth in IFN-gamma-treated host cells; stronger effect = lower value; activity change, negative = inhibition, % (test concentration not listed); AID 1259416, 2018; 69,000 compounds, 3.8% hits; in the data active means activity change below about -70%, passing the limit was not always enough;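 further: host cells are HeLa cells infected with Toxoplasma gondii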
Each line names hits and unclear results; the compound was inactive in the other large screens. The entries come from a sample that favours hits as a whole.

COc1cccc(CN2C[C@@H]3CCN(C(=O)C4CCC4)CC[C@H]3S2(=O)=O)c1	Tgondii IFNg -91
Cc1[nH]cnc1-c1nccn1-c1ccc2c(c1)OCO2	none
CC(C)(C)c1nnc(NC(=O)NCC2CC(=O)N(C3CCCC3)C2)s1 (stereo unspecified)	none
Cc1ccc(C)c(NC(=O)CC(=O)NCCc2cnc[nH]2)c1	none
CNC(=O)CC1CC2(CCN(C(=O)C(C)C)CC2)Oc2ccccc21 (stereo unspecified)	none
Cc1cc(CN(CCO)Cc2cccnc2)c(C)n1-c1cccnc1	none
COCCC1CN(Cc2cc3ccc(C)cc3[nH]c2=O)CCO1 (stereo unspecified)	none
CC(C)NC(=O)N1CCC2(CC1)OC(C(=O)Cc1ccccn1)Cn1ccnc12 (stereo unspecified)	none
Clc1cccc(-c2nnc(-c3nc(NCCC4=CCCCC4)c4ccccc4n3)o2)c1	Tgondii IFNg -83
CCS(=O)(=O)N1CCC2(CC1)OC(=O)C(C)=C2C(=O)NCc1cccs1	none
N#C[C@@H]1[C@@H](c2ccccc2-c2cccc(F)c2)[C@H](CO)N1C(=O)NC1CCCCC1	none
COc1ccc(Cl)cc1S(=O)(=O)N1CCc2nc(-c3ccccc3)sc2C1	Tgondii IFNg -118.1
Cc1oc(-c2ccc(C(=O)NCCC(C)C)cc2)nc1CN1CCc2ccccc21	none
Cc1ccc(CN2CCOCC3(CCN(Cc4nccn4C)C3)C2)s1 (stereo unspecified)	none
Cc1cnccc1CN(C)C(=O)c1ccc(C#CC(C)(C)O)o1	none
CC(C)CC(NC(=O)c1cccc(Cl)c1)C(=O)O (stereo unspecified)	none
O=C(c1cccs1)N1c2ccccc2C=Cc2ccccc21	none
COc1ccc(S(=O)(=O)Nc2ccc3c(c2)CCC(=O)N3CC(C)C)cc1	none
CCC(=O)Nc1cccc(OCC(=O)N2C[C@H]3CC[C@H]2C3)c1	none
NC(=O)c1cnc2n1CCN(C(=O)CCc1nc3ccccc3s1)C2	none
Cc1ccc(NC(=O)c2c(O)c3cccnc3n(-c3cccc(F)c3)c2=O)cc1	none
COc1ccc(C(c2ccccc2)N2CCN(C(=O)C(C)n3ccnc3)CC2)cc1 (stereo unspecified)	none
CC(C)CN1C[C@@H]2CCN(C(=O)NC3CCCC3)CC[C@H]2S1(=O)=O	none
CCc1nc(-c2nccn2CCc2cccc(OC)c2)c(C)[nH]1	none
CCn1c(C2CCCN(C3CCN(c4ccccc4)CC3)C2)nn(C)c1=O (stereo unspecified)	none
O=C(COCC1CCCO1)N1CCN(C2CCCCC2)C(=O)C1 (stereo unspecified)	none
O=C(c1cc(COc2c(F)cccc2F)on1)N1CCCC(c2ccccc2)CC1 (stereo unspecified)	none
CC1(CN)Cc2ccccc2C1	none
O=C(O)c1cccc(CC2CCN(C(=O)C3CCOC3)CC2)c1 (stereo unspecified)	none
COc1ccc(CNC(=O)c2nc3c(s2)CCN(C(=O)CC(C)C)CC3)cc1	none
CCN(C)C(=O)C1Cc2nc(-c3cccc(OC)c3)sc2N1C(C)C (stereo unspecified)	none
O=C(Nc1cccc(Cl)c1)N[C@H]1CC[C@@H](CCn2cc(Cc3ccccc3)nn2)O[C@@H]1CO	none
Cc1cccc(-c2nc(CSc3nc4c(=O)[nH]cnc4n3-c3ccccc3)c(C)o2)c1	Tgondii IFNg -110
CN1C(=O)c2cc(NC(=O)Cc3cccs3)ccc2OC[C@H]2O[C@@H](CC(=O)NCCc3ccncc3)CC[C@@H]21	none
COc1ccc(S(=O)(=O)N(C)C[C@@H]2Oc3c(NC(=O)c4nc5ccccc5s4)cccc3C(=O)N([C@H](C)CO)C[C@H]2C)cc1	none
Cc1ccc(NS(=O)(=O)c2cc3c4c(c2)CCC(=O)N4CCC3)cc1C	none
COc1ccc(-c2[nH]ncc2CNC(=O)C2(C)CC(c3ccccc3F)=NO2)cc1 (stereo unspecified)	none
COc1ccc(/C=C/c2nn3c(-c4ccc(OC)c(OC)c4)nnc3s2)cc1	Tgondii IFNg -100.9
COC(=O)c1cc2n(n1)CCN(C(=O)c1oc3cc(OC)ccc3c1C)C2	none
Cc1ccc(-c2noc(=O)n2CC(=O)Nc2ccccc2-c2ccccc2)cc1	none
CN1CCCC(CC2c3ccccc3Sc3ccccc32)C1 (stereo unspecified)	none
O=C(COc1ccc(Cl)cc1)Nc1c[nH]c(=O)[nH]c1=O	Tgondii IFNg -106.2
COCC(=O)N1CCn2c(COc3cccnc3)cnc2C1C (stereo unspecified)	none
CN(C)S(=O)(=O)c1ccc2c(c1)cc(C(=O)NC1CCCCCCC1)n2Cc1ccncc1	Tgondii IFNg -74
CCOC(=O)c1ccc2c(c1)N(Cc1nc(-c3cccc(C)c3)oc1C)C(=O)c1ccccc1S2	none
CCN1C(=O)CCc2cc(NS(=O)(=O)Cc3cccc(Cl)c3)ccc21	none
C=CCN1C[C@@H]2CN(C(=O)c3ccnn3C)C[C@H]2C1=O	none
CN(C)Cc1nn(C)c2c1CN(c1ncccn1)C2	none
O=c1cc(O)c2c(=O)n3c4c(cccc4c2o1)CCC3	none
Cc1cc(Cc2c(F)cccc2F)cc(C2CCN(C(=O)CC3CCCCO3)CC2)n1 (stereo unspecified)	none
O=C(NCc1ccccc1)c1c(O)c2cccnc2n(-c2ccc(F)cc2)c1=O	none
Cc1ccsc1[C@@H]1CCN(C(=O)c2cccc(=O)[nH]2)C[C@H]1O	none
COc1cccc(CCN2C[C@]34CN(c5ncc(C)cn5)C[C@@H](C[C@H]3S2(=O)=O)O4)c1	none
CCc1nc2ccccc2n1CC(C)C(=O)Nc1nnc(C2CCCCC2)s1 (stereo unspecified)	none
Cc1ccc(SC(=O)c2csnn2)cc1	Tgondii IFNg -102
O=C(CCSc1ccccn1)c1ccc(Cl)cc1	none
CN1CCN(CCC(=O)N2CCN(c3nsc4ccccc34)CC2)CC1	none
Cc1cc2nc(C)c(CCC(=O)Nc3ncc(-c4ccccc4)n3C)c(C)n2n1	none
CCN1C(=O)CCc2cc(NC(=O)c3cc(F)ccc3Cl)ccc21	none
C[C@@H]1CN([C@H](C)CO)C(=O)c2cc(/C=C/c3ccccc3)cnc2O[C@@H]1CN(C)S(=O)(=O)c1ccccc1F	Tgondii IFNg -88
C[C@H](CO)N1C[C@H](C)[C@@H](CN(C)S(=O)(=O)c2ccccc2F)Oc2ncc(/C=C/c3ccccc3)cc2C1=O	none
O=C(N1CCN(c2nc3ccccc3s2)CC1)N1c2ccccc2Sc2ccccc21	none
CCC(C)Nc1nc(NC)nc(NC(C)CC)n1 (stereo unspecified)	none
Cc1nc(N2CCCC2)nc2c1CCN(C(=O)c1ccco1)CC2	none
COCCC(=O)N1Cc2ccnn2CC(COc2cccnc2)C1 (stereo unspecified)	none
COc1ccccc1CNC(=O)c1cc2cc(S(=O)(=O)N(C)C)ccc2n1Cc1ccncc1	none
O=c1cc(Nc2ccc(OC(F)(F)F)cc2)c2ccccc2o1	Tgondii IFNg -102
O=C(NCCc1csc(-c2ccc(Cl)cc2)n1)C(=O)Nc1ccc2c(c1)OCCO2	none
COCC12CCCOC1CCN(C(=O)C1=CCCC1)C2 (stereo unspecified)	Tgondii IFNg -80.5
CC(C)(C)c1ccc(C(=O)CCCN2CCC(OC(c3ccccc3)c3ccccc3)CC2)cc1	Tgondii IFNg -86.0
O=S(=O)(c1ccc(F)c(Cl)c1)N1CCc2nc(-c3ccccc3)sc2C1	none
Fc1ccc(CNc2nc(-c3nnc(-c4ccccc4)o3)nc3ccccc23)cc1	none
COc1ccccc1CC(=O)Nc1ccc(-c2nc(Cn3cc(C)cn3)c(C)o2)cc1	Tgondii IFNg -95
COc1cccc2cc(-c3ccccc3)c(=O)oc12	none
CN(Cc1ccsc1)C(=O)c1ccccc1-c1ncc[nH]1	none
COc1ccccc1NC(=O)N1C[C@@H](O)COC[C@H]2O[C@H](CC(=O)N3CCC(Cc4ccccc4)CC3)CC[C@@H]21	none
CC(CCCC(C)(C)O)CCN1CCC2(CC1)C(=O)NCCCN2C (stereo unspecified)	none

High-throughput results: PubChem, Broad Institute
